# According to PubChem BioAssay (Tox21):
# A number with no mark means an inactive call. Results filed as inconclusive are left out. A call without a number means that no potency is given here. Calls of active or inactive are those of the source. Unless noted, calls come from the whole dose curve; as a rule, active = well fitted curve in the direction sought with a large enough effect in the repeat runs; inconclusive = weak or mixed curves; inactive = no such curve, though single readings can be large; an effect the other way counts as inactive or inconclusive.
# Assays:
# [1] = Human pregnane X receptor (PXR) small molecule agonists, qHTS cell viability counter screen (AID 1346977); note: nearly all actives have a fitted effect of over 50% in size; note: potency is the fitted concentration of half-maximal effect
# How it was run: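 Readout is CellTiter-Fluor fluorescence from PXR-Luc HepG2 cells. Plated cells rested 5hr, then were treated with compounds for 24hr at 37C and 5% CO2, with reagent present during the last hour.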
# [2] = Caspase-3/7 induction in HepG2 cells by small molecules, qHTS assay (AID 1346978); note: nearly all actives have a fitted effect of over 15% in size
# How it was run: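 Caspase-3/7 induction was measured by Caspase-Glo 3/7 luminescence (30 min, room temperature) after a 17 hr compound exposure of wild-type HepG2 cells seeded at 2,000 per well and pre-incubated 5 hr.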
# [3] = Caspase-3/7 induction in CHO-K1 cells by small molecules, qHTS cell viability counter screen (AID 1346979); note: nearly all actives have a fitted effect of over 35% in size; note: potency is the fitted concentration of half-maximal effect
# How it was run: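 To flag cytotoxic compounds, treated CHO-K1 wild-type cells were given CellTiter-Fluor at 16hr and read fluorescently after 1hr at 37C; the caspase-3/7 luminescence was measured in these same wells.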
# [4] = Caspase-3/7 induction in CHO-K1 cells by small molecules, qHTS assay (AID 1346980); note: nearly all actives have a fitted effect of over 15% in size
# How it was run: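 Luminescent Caspase-Glo 3/7 read (30min, room temperature) quantified apoptosis induction. Cells were wild-type CHO-K1, treated with compound for 17hr at 37 C and 5% CO2.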
# [5] = Caspase-3/7 induction in HepG2 cells by small molecules, qHTS cell viability counter screen (AID 1346981); note: nearly all actives have a fitted effect of over 30% in size; note: potency is the fitted concentration of half-maximal effect; for activity change, negative = cytotoxicity: series mostly up to about 92 µM
# How it was run: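 The parent HepG2 line is plated at 2,000 cells per well and rested 5 hr before compound pinning from DMSO stocks. Following a 16-hr treatment at 37 C, a fluorogenic live-cell substrate (CellTiter-Fluor) reports viability after 1 hr.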
# [6] = target: Nuclear receptor subfamily 1 group I member 2 (Homo sapiens) (UniProt O75469); assay: Human pregnane X receptor (PXR) small molecule agonists, qHTS assay (AID 1346982); note: nearly all actives have a fitted effect of over 35% in size; note: potency is the fitted concentration of half-maximal effect
# How it was run: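 After plating in 5% charcoal-stripped FBS and a 5 hr rest, PXR-Luc HepG2 cells received compounds in DMSO. Following 24 hr at 37 C, ONE-Glo was added and light output read.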
# [7] = target: Cytochrome P450 2D6 (Homo sapiens) (UniProt P10635); assay: Cytochrome P450 Family 2 Subfamily D Member 6 (CYP2D6) small molecule antagonists: luciferase reporter qHTS assay (AID 1671196); note: nearly all actives have a fitted effect of over 50% in size; note: potency is the fitted concentration of half-maximal effect; for activity change, negative = inhibition: series mostly up to about 120 µM
# How it was run: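 Quantitative HTS of Tox21 chemicals against CYP2D6 using a luminescent proluciferin substrate. After NADPH addition, 1 h room-temperature reaction; luminescence recorded 20 min post detection reagent.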
# [8] = target: Cytochrome P450 2C19 (Homo sapiens) (UniProt P33261); assay: Cytochrome P450 Family 2 Subfamily C Member 19 (CYP2C19) small molecule antagonists: luciferase reporter qHTS assay (AID 1671197); note: nearly all actives have a fitted effect of over 65% in size; note: potency is the fitted concentration of half-maximal effect; for activity change, negative = inhibition: series mostly up to about 120 µM
# How it was run: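 Compounds were tested on CYP2C19 activity via proluciferin conversion to luciferin. The 37C, 1 h reaction followed NADPH addition; detection reagent stopped it.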
# [9] = target: Cytochrome P450 2C9 (Homo sapiens) (UniProt P11712); assay: Cytochrome P450 Family 2 Subfamily C Member 9 (CYP2C9) small molecule antagonists: luciferase reporter qHTS assay (AID 1671198); note: nearly all actives have a fitted effect of over 50% in size; note: potency is the fitted concentration of half-maximal effect; for activity change, negative = inhibition: series mostly up to about 120 µM
# How it was run: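 Enzyme-substrate mix preincubated with compound 10 min at room temperature; reaction started with NADPH regeneration solution, 1 h 37C. Luminescent luciferin product read after 20 min detection reagent.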
# [10] = target: Voltage-gated inwardly rectifying potassium channel KCNH2 (Homo sapiens) (UniProt Q12809); assay: Human Ether-a-go-go-Related Gene (hERG) channel small molecule antagonists: fluorescence cell-based qHTS assay (AID 1671200); note: nearly all actives have a fitted effect of over 50% in size; note: potency is the fitted concentration of half-maximal effect;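 for activity change, negative = inhibition: hERG-expressing U2OS cells given a thallium stimulus after FluxOR II dye loading; series mostly up to about 77 µM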
# How it was run: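 Measured: Tl+ flux via fluorescence (480/540 nm) in hERG-expressing U2OS cells after 1 h dye loading at room temperature.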
# [11] = target: Cytochrome P450 3A4 (Homo sapiens) (UniProt P08684); assay: Cytochrome P450 Family 3 Subfamily A Member 4 (CYP3A4) small molecule antagonists: luciferase reporter qHTS assay (AID 1671201); note: nearly all actives have a fitted effect of over 50% in size; note: potency is the fitted concentration of half-maximal effect; for activity change, negative = inhibition: series mostly up to about 120 µM
# How it was run: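 Setup: enzyme-substrate mix, compound pin transfer, 10 min RT. Reaction: NADPH regeneration solution, 1 h RT. Readout: detection reagent stops turnover, luminescence measured after 20 min, expressed in relative luminescence units.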
# [12] = target: Nuclear receptor subfamily 1 group I member 2 (Rattus norvegicus) (UniProt Q9R1A7); assay: Rat pregnane X receptor (rPXR) activation by small molecules, qHTS assay (AID 1346983); conditions: rPXR luciferase reporter cells, One-Glo luminescence, 24 h; max activation: hits give high values; note: nearly all actives have a fitted effect of over 20% in size
# How it was run: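 Luminescent readout (One-Glo luciferase, 30 min room temperature) followed 24 hr compound treatment at 37 C of rPXR cells plated 2,000 per well and preincubated 5hr; qHTS format with compounds delivered in DMSO.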
# [13] = target: Nuclear receptor subfamily 1 group I member 2 (Homo sapiens) (UniProt O75469); assay: CYP3A4 induction through human pregnane X receptor (PXR) by small molecules, qHTS assay (AID 1346984); note: nearly all actives have a fitted effect of over 40% in size; note: potency is the fitted concentration of half-maximal effect
# How it was run: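 Human PXR activation is tracked via CYP3A4 promoter-luciferase in DPX-2 (HepG2) cells. Compounds treat cells for 24hr at 37C, and luminescence is read after One-Glo.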
# [14] = target: Nuclear receptor subfamily 1 group I member 2 (Homo sapiens) (UniProt O75469); assay: Human pregnane X receptor (PXR) activation by small molecules, qHTS assay (AID 1346985); note: nearly all actives have a fitted effect of over 40% in size
# How it was run: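 DPX-2 cells (HepG2 co-transfected with a PXR response element and a CYP3A4-promoter luciferase construct) were seeded at 2,000 per well, rested 5 hr at 37C, then exposed to DMSO-dissolved compounds for 24 hr. Activation was read as luciferase luminescence.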
# [15] = target: Cytochrome P450 1A2 (Homo sapiens) (UniProt P05177); assay: Cytochrome P450 Family 1 Subfamily A Member 2 (CYP1A2) small molecule antagonists: luciferase reporter qHTS assay (AID 1671199); note: nearly all actives have a fitted effect of over 50% in size; note: potency is the fitted concentration of half-maximal effect; for activity change, negative = inhibition: series mostly up to about 120 µM
# How it was run: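 Quantitative high-throughput format using the P450-Glo CYP1A2 system. Reaction initiated by NADPH regeneration solution, 1 h at room temperature, then stopped with detection reagent; luminescence measured 20 min later.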
# [16] = target: Thyrotropin-releasing hormone receptor (Homo sapiens) (UniProt P34981); assay: qHTS assay to identify small molecule agonists of the thyrotropin-releasing hormone receptor (TRHR) signaling pathway (AID 1346891; calls by dose curve;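 note: HEK293 cells expressing TRHR with calcium dye readout; series mostly up to about 58 µM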)
# How it was run: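 In 1536-format, 1500 TRHR-Hek293 cells per well grew 18 h, took up calcium dye for 2 h at 37 °C, received compound, and were read kinetically; 15-point titrations, triplicates.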
# Sequence of Thyrotropin-releasing hormone receptor (Homo sapiens) (P34981 whole entry, looked up): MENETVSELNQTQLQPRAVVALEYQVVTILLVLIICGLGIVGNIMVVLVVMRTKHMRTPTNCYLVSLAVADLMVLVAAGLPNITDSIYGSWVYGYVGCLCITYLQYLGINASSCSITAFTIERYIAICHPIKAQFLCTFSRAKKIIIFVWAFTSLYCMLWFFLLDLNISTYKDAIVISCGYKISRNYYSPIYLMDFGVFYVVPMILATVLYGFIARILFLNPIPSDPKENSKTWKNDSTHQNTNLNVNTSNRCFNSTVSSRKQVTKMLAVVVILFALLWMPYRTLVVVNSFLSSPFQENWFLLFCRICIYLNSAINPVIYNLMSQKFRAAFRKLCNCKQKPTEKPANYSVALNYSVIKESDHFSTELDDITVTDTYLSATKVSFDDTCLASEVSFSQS
# Sequence of Voltage-gated inwardly rectifying potassium channel KCNH2 (Homo sapiens) (Q12809 whole entry, looked up): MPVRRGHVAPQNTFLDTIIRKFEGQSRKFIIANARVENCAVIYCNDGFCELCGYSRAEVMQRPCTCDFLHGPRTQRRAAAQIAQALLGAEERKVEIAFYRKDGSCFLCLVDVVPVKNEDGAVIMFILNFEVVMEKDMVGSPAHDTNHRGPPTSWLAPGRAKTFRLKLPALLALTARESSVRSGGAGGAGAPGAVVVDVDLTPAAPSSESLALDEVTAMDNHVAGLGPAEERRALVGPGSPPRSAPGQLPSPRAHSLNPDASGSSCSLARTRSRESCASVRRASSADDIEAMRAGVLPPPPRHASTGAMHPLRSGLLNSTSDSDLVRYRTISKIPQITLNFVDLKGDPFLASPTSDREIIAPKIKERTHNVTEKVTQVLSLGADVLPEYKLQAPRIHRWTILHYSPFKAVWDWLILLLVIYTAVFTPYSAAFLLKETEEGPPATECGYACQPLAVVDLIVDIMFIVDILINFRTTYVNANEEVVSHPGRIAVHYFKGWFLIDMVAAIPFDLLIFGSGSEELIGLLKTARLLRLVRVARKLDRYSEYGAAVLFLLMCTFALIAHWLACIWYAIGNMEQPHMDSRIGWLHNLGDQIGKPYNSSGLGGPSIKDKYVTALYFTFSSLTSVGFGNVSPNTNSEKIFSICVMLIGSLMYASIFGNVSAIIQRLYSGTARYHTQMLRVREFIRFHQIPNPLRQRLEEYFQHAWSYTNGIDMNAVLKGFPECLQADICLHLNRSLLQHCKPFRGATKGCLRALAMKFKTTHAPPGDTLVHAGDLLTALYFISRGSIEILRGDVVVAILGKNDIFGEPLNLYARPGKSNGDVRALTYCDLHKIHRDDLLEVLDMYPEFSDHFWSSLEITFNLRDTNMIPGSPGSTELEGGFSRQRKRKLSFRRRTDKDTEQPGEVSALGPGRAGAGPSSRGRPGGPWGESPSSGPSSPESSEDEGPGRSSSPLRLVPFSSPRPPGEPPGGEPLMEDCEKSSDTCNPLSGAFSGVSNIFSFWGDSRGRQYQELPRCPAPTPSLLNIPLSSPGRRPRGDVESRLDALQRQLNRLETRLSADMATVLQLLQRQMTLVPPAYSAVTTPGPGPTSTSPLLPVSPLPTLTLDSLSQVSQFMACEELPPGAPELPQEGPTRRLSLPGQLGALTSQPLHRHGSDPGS
# Sequence of Cytochrome P450 2C19 (Homo sapiens) (P33261 whole entry, looked up): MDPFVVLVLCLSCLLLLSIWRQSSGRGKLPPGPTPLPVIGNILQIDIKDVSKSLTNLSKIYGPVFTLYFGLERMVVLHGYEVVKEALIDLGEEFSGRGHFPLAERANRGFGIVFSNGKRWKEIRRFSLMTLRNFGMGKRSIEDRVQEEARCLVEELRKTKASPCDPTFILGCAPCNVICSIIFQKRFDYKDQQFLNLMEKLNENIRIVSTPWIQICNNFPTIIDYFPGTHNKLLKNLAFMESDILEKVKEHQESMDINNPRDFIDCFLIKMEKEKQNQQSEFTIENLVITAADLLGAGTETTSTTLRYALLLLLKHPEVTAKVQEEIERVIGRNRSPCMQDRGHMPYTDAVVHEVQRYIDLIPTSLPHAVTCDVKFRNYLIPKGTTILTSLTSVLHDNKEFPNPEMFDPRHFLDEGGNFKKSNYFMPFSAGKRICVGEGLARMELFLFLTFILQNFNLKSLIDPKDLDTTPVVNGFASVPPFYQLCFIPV
# Sequence of Nuclear receptor subfamily 1 group I member 2 (Homo sapiens) (O75469 whole entry, looked up): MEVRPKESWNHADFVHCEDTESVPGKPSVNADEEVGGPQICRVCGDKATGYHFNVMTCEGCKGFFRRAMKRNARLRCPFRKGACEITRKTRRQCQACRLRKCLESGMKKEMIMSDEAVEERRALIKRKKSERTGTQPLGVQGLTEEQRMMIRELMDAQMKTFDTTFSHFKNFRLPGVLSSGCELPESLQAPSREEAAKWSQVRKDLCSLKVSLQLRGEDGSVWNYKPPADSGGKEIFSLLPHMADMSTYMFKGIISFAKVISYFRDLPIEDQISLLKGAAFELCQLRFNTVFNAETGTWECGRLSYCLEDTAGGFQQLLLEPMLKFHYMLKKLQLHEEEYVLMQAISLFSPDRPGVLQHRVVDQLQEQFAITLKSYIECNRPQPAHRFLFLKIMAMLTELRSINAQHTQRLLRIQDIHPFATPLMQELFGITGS
# Sequence of Cytochrome P450 3A4 (Homo sapiens) (P08684 whole entry, looked up): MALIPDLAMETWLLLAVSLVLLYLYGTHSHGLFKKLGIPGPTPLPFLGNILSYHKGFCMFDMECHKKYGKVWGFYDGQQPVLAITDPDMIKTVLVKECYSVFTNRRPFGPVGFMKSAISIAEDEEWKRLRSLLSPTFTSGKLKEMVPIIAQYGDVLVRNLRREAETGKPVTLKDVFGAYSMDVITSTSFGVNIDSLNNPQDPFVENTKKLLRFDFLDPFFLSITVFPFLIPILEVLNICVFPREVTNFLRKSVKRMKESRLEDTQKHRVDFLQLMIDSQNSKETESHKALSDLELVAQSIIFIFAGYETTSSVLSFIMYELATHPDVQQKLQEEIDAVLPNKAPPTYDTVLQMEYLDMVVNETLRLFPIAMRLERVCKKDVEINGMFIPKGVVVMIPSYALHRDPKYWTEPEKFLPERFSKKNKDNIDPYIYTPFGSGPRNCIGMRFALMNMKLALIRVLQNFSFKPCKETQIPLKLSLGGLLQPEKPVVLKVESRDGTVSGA
# Sequence of Cytochrome P450 2C9 (Homo sapiens) (P11712 whole entry, looked up): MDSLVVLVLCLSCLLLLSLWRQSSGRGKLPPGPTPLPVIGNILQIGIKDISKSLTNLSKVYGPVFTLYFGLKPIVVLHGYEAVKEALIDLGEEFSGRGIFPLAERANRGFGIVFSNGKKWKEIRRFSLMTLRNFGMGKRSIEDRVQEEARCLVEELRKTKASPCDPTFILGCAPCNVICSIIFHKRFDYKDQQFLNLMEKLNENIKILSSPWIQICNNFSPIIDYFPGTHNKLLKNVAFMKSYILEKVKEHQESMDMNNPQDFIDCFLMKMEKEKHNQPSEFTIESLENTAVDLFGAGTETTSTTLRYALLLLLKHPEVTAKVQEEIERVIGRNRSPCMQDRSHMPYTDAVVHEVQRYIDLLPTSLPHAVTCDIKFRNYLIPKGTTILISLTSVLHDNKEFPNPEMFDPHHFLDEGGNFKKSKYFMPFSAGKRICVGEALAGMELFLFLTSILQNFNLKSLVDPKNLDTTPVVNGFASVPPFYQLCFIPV
# Sequence of Cytochrome P450 2D6 (Homo sapiens) (P10635 whole entry, looked up): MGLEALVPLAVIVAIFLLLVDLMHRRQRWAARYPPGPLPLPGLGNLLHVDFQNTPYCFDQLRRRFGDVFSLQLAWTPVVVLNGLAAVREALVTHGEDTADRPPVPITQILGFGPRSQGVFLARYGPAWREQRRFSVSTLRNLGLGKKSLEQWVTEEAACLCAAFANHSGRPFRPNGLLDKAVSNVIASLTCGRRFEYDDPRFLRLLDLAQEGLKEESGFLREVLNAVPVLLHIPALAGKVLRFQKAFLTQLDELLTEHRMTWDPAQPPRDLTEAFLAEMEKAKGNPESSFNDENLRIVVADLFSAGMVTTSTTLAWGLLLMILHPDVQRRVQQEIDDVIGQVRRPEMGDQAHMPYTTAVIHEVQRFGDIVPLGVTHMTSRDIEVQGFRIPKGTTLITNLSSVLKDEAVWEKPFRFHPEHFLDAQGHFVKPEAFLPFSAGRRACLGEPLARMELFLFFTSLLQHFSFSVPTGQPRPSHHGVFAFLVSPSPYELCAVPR
# Sequence of Cytochrome P450 1A2 (Homo sapiens) (P05177 whole entry, looked up): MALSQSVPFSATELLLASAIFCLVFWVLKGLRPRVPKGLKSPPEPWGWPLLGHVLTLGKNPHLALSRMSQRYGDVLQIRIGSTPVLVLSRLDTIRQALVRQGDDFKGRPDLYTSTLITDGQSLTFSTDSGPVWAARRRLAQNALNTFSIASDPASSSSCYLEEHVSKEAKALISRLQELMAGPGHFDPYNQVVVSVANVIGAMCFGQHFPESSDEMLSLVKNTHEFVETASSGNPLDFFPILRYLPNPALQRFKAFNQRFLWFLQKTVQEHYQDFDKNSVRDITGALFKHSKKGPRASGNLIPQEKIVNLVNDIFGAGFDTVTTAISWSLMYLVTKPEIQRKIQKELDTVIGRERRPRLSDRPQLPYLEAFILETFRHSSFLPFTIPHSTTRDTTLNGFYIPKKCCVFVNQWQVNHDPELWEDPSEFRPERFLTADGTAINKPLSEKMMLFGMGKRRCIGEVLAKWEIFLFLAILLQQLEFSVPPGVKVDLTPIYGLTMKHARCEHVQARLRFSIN
# Sequence of Nuclear receptor subfamily 1 group I member 2 (Rattus norvegicus) (Q9R1A7 whole entry, looked up): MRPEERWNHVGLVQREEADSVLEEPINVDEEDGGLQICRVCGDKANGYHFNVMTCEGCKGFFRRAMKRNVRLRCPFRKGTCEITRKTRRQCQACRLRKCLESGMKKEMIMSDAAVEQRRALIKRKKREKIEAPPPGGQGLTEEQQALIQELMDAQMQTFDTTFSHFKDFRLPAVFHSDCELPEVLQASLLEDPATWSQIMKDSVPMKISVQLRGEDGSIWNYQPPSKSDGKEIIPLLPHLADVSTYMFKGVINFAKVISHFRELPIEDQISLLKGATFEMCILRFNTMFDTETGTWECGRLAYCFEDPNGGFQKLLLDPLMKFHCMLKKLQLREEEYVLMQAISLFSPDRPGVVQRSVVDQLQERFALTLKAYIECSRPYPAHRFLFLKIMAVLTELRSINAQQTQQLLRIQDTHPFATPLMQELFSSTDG
smiles,measurement,setting,value
Cc1nc2ccccc2s1,Potency,[1],inactive
same,Potency,[2],inactive
same,Potency,[3],inactive
same,outcome,[4],inactive
same,Potency,[5],inactive
same,Potency,[6],inactive
same,Potency,[7],inactive
same,Potency,[8],80.2 µM (active)
same,Potency,[9],inactive
same,Potency,[10],inactive
CC(CCO)CCc1ccccc1 (configuration not stated),Potency,[1],inactive
same,Potency,[2],inactive
same,Potency,[3],inactive
same,outcome,[4],inactive
same,Potency,[5],inactive
same,Potency,[6],inactive
same,Potency,[7],inactive
same,Potency,[8],7.96 µM (active)
same,Potency,[9],35.6 µM (active)
same,Potency,[10],inactive
same,Potency,[11],inactive
CCCCCCCCCCCCCCCCBr,"activity change, negative = cytotoxicity",[1],-1.37% [at 19 µM]
same,caspase activation,[2],2.76% [at 19 µM]
same,"activity change, negative = cytotoxicity",[3],4.02% [at 19 µM]
same,caspase-3/7 activation,[4],-0.176% [at 19 µM]
same,"activity change, negative = cytotoxicity",[5],4.64% [at 19 µM]
same,activation,[6],-5.34% [at 19 µM]
same,"activity change, negative = inhibition",[7],-8.89% [at 23.6 µM]
same,"activity change, negative = inhibition",[8],0.164% [at 23.6 µM]
same,"activity change, negative = inhibition",[9],-1.68% [at 23.6 µM]
same,"activity change, negative = inhibition",[10],1.22% [at 15.8 µM]
same,"activity change, negative = inhibition",[11],-0.429% [at 23.6 µM]
O=C(O)C(Cc1cc(I)c(O)c(I)c1)c1ccccc1 (configuration not stated),Potency,[1],inactive
same,Potency,[2],inactive
same,Potency,[3],inactive
same,outcome,[4],inactive
same,Potency,[5],inactive
same,Potency,[6],inactive
same,max activation,[12],-2.03%
same,Potency,[13],inactive
same,Potency,[14],inactive
same,Potency,[8],inactive
same,Potency,[9],9.77 µM (active)
same,Potency,[15],24.5 µM (active)
same,Potency,[10],inactive
same,Potency,[11],inactive
COC(=O)CC(=O)C(C)(C)C,Potency,[1],inactive
same,Potency,[2],inactive
same,Potency,[3],inactive
same,outcome,[4],inactive
same,Potency,[5],inactive
same,Potency,[6],inactive
same,Potency,[7],inactive
same,Potency,[8],inactive
same,Potency,[10],inactive
same,Potency,[11],inactive
C/C=C/C=C/CCCCCCCO,Potency,[16],inactive
same,Potency,[2],inactive
same,outcome,[4],inactive
same,Potency,[5],inactive
same,Potency,[6],61.1 µM (active)
same,Potency,[8],25.2 µM (active)
same,Potency,[9],7.1 µM (active)
same,Potency,[11],15.9 µM (active)
CN(C)CCOC1=Cc2ccccc2Sc2ccc(Cl)cc21,Potency,[16],inactive
same,outcome,[4],inactive
same,Potency,[5],inactive
same,Potency,[6],inactive
same,Potency,[9],inactive
same,Potency,[15],18.2 µM (active)
COC(=O)c1cc(S(N)(=O)=O)ccc1OC,Potency,[1],inactive
same,Potency,[2],inactive
same,Potency,[3],inactive
same,outcome,[4],inactive
same,Potency,[5],inactive
same,Potency,[6],inactive
same,Potency,[7],inactive
same,Potency,[8],inactive
same,Potency,[9],inactive
same,Potency,[15],inactive
same,Potency,[10],inactive
CNCCCC1c2ccccc2C=Cc2ccccc21,Potency,[16],inactive
same,Potency,[3],26.6 µM (active)
same,outcome,[4],inactive
same,Potency,[13],3.55 µM (active)
same,Potency,[7],4.9 µM (active)
same,Potency,[8],inactive
same,Potency,[9],inactive
same,Potency,[15],inactive
Cc1cc2nc3ccc(=[N+](C)C)cc-3sc2cc1N,Potency,[1],13.3 µM (active)
same,Potency,[2],inactive
same,Potency,[3],1.88 µM (active)
same,outcome,[4],inactive
same,Potency,[5],23.7 µM (active)
same,Potency,[6],inactive
same,Potency,[7],5.49 µM (active)
same,Potency,[8],0.776 µM (active)
same,Potency,[9],19.5 µM (active)
same,Potency,[10],inactive
CNC(=S)NC,Potency,[16],inactive
same,Potency,[2],inactive
same,outcome,[4],inactive
same,Potency,[5],inactive
same,Potency,[6],inactive
same,Potency,[8],inactive
same,Potency,[9],inactive
same,Potency,[15],31.7 µM (active)
same,Potency,[10],inactive
same,Potency,[11],inactive
C/C(=N/NC(=O)c1ccncc1)C(=O)O,Potency,[1],inactive
same,Potency,[2],inactive
same,Potency,[3],inactive
same,outcome,[4],inactive
same,Potency,[5],inactive
same,Potency,[6],inactive
same,Potency,[7],inactive
same,Potency,[9],inactive
same,Potency,[15],inactive
same,Potency,[10],inactive
same,Potency,[11],inactive
CCCC1C(CC)=CC(CC)=CN1c1ccccc1 (configuration not stated),Potency,[1],inactive
same,Potency,[2],inactive
same,Potency,[3],inactive
same,outcome,[4],inactive
same,Potency,[5],inactive
same,Potency,[6],24.3 µM (active)
same,Potency,[7],20 µM (active)
same,Potency,[8],2 µM (active)
same,Potency,[9],17.8 µM (active)
CC(=O)N(c1onc(C)c1C)S(=O)(=O)c1ccc(N)cc1,Potency,[1],inactive
same,Potency,[2],inactive
same,Potency,[3],inactive
same,outcome,[4],inactive
same,Potency,[5],inactive
same,Potency,[6],inactive
same,Potency,[7],inactive
same,Potency,[9],inactive
same,Potency,[15],inactive
same,Potency,[10],inactive
Fc1c(F)c(F)c(Br)c(F)c1F,Potency,[16],inactive
same,Potency,[3],inactive
same,outcome,[4],inactive
same,Potency,[5],inactive
same,Potency,[6],inactive
same,Potency,[7],inactive
same,Potency,[8],inactive
same,Potency,[9],inactive
same,Potency,[10],inactive
same,Potency,[11],inactive
C=CCCCCCCCCCCCCCCCC,"activity change, negative = cytotoxicity",[1],0.0327% [at 8.39 µM]
same,caspase activation,[2],-6.49% [at 8.39 µM]
same,"activity change, negative = cytotoxicity",[3],7.02% [at 8.39 µM]
same,caspase-3/7 activation,[4],0.114% [at 8.39 µM]
same,"activity change, negative = cytotoxicity",[5],-1.16% [at 8.39 µM]
same,activation,[6],-1.52% [at 8.39 µM]
same,"activity change, negative = inhibition",[7],0.602% [at 10.5 µM]
same,"activity change, negative = inhibition",[9],3.76% [at 10.5 µM]
same,"activity change, negative = inhibition",[15],-11.2% [at 10.5 µM]
same,"activity change, negative = inhibition",[10],-0.108% [at 6.97 µM]
same,"activity change, negative = inhibition",[11],6.02% [at 10.5 µM]
CCCOC(=O)c1ccc(N)cc1,Potency,[1],inactive
same,Potency,[2],inactive
same,Potency,[3],inactive
same,outcome,[4],inactive
same,Potency,[5],inactive
same,Potency,[6],inactive
same,max activation,[12],14.2%
same,Potency,[13],inactive
same,Potency,[14],inactive
same,Potency,[8],24.5 µM (active)
same,Potency,[15],6.45 µM (active)
same,Potency,[10],inactive
CCC(Cc1ccccc1)(C(=O)c1ccc(N2CCOCC2)cc1)N(C)C (configuration not stated),Potency,[16],inactive
same,Potency,[2],inactive
same,outcome,[4],inactive
same,Potency,[6],30.6 µM (active)
same,Potency,[7],7.96 µM (active)
same,Potency,[8],39.9 µM (active)
same,Potency,[9],35.6 µM (active)
same,Potency,[15],inactive
same,Potency,[10],13.8 µM (active)
CCC(C)(C)C1CCC(O)CC1 (configuration not stated),Potency,[1],inactive
same,Potency,[2],inactive
same,Potency,[3],inactive
same,outcome,[4],inactive
same,Potency,[5],inactive
same,Potency,[6],inactive
same,Potency,[7],inactive
same,Potency,[8],inactive
same,Potency,[9],inactive
same,Potency,[11],inactive
